According to the supplement of paper PMC6555819:

These sequences were tested on VDR homodimer (NR concentration 270 nM) (assay: PBM binding z-score (relative to random genomic background probes); higher = stronger binding; sequences stand for … in GC…GCGATTGACAGCGTAGAATGAAGG).
How it was run: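 Binding buffer was PBS pH 7.4 with 2% milk, 0.02% Triton X-100, 1 mM DTT, 0.2 mg/mL BSA and 0.4 mg/ml salmon testes DNA. In it, ligand-free nuclear receptor dimers were incubated 1 h on custom Agilent 4×180K protein-binding microarrays carrying double-stranded probes. Antibodies against each partner (one per run) detected binding, and z-scores were calculated against random background probes after regression normalization of scanned fluorescence.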

Row | Sequence | PBM binding z-score
1 | ATCGAAAGGTCGAGGTGAGTAGAGAGAAAGGGAA | 0.405
2 | AGAGTGAGGTTAAGATCAGGGAAACAGAATACAT | 1.06
3 | ATCGAAAGGTCGAAGGTGAGTATGCCCACCCGAA | 0.413
4 | TCTGCTAGGTAAGTTGGTCAGCTAACGAGCTGCC | -0.989
5 | CGAATGAGGGCATGAGTTGATAGCAAATGCCGAT | 1.33
6 | CCTAGCAGGCCAATCTGGGTCACTCTAGGCTTGA | -0.375
7 | TCTTGTAGATCTAGCAGGTTAAGAAAGCCTGAGT | -0.0564
8 | TCTGATAGGTCAGTTGGTCAGCTAACGAGCTGCC | -0.342
9 | ACTAGCAGGCCAAGTTTGGGGCACTCAAACAAAG | -0.166
10 | TCTATTAGTTGATTAGCGCAACCGAAACAGCGGA | 0.523
11 | TCATATAGGTAAAAGGTGAAAATCGGTGTGGTAA | 0.627
12 | CCTTACGGGTCACTGACAGGTTATAGGATTTGGA | 1.28
13 | TCATATCGGTAAAGGTGAAAGTCGAACGATATGA | -0.566
14 | CCTAGCAGGCCAGGGTCCCTCAAGCATTTCGCTT | -0.542
15 | TCGGCTAGGTCAACGATGGTCAGCTAATCTGCTA | 0.189
16 | TTACCAACGTGAAAGGTCGTTGATGCACGCCTTG | 1.13
17 | ACAGAGAGGTGATGAAGGTAACTCAGGCTATCAT | -0.222
18 | ACTTACGGGTCAACGAGGTTATAGCGCGCGTATA | 4.01
